Test results taken from ChEMBL document CHEMBL2218924, “A broad activity screen in support of a chemogenomic map for kinase signalling research and drug discovery” (Biochem J, 2013).

Assays:
[1] = target: Death-associated protein kinase 1 (Homo sapiens) (UniProt P53355); details: at 10 µM
[2] = target: Death-associated protein kinase 2 (Homo sapiens) (UniProt Q9UIK4); details: at 1 µM
[3] = target: Death-associated protein kinase 2 (Homo sapiens) (UniProt Q9UIK4); details: at 10 µM
[4] = target: T1, Serine/threonine-protein kinase DCLK2 (Homo sapiens) (UniProt Q8N568); details: at 1 µM
T1 sequence (whole entry): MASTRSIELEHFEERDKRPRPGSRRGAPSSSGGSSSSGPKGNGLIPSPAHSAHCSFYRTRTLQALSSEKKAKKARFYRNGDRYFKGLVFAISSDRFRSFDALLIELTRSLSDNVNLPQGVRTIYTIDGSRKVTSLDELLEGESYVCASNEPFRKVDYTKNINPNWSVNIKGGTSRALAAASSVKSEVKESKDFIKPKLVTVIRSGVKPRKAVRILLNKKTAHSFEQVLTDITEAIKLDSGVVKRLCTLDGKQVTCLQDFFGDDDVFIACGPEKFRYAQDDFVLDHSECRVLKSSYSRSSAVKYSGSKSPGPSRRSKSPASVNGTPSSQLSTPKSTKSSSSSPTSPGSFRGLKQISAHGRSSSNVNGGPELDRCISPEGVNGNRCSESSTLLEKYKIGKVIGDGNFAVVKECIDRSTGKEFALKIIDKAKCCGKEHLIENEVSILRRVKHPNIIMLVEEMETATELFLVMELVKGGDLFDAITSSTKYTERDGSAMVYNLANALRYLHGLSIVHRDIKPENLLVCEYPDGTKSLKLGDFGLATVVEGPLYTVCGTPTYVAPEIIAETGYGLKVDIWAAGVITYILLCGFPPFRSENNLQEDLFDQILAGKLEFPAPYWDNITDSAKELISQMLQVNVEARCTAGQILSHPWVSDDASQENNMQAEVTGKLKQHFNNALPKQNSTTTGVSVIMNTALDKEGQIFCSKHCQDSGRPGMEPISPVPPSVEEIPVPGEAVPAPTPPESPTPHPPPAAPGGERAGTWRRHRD

[5] = target: T1, Serine/threonine-protein kinase DCLK2 (Homo sapiens); details: at 10 µM
[6] = target: T2, Discoidin domain-containing receptor 2 (Homo sapiens) (UniProt Q16832); details: at 1 µM
T2 sequence (whole entry): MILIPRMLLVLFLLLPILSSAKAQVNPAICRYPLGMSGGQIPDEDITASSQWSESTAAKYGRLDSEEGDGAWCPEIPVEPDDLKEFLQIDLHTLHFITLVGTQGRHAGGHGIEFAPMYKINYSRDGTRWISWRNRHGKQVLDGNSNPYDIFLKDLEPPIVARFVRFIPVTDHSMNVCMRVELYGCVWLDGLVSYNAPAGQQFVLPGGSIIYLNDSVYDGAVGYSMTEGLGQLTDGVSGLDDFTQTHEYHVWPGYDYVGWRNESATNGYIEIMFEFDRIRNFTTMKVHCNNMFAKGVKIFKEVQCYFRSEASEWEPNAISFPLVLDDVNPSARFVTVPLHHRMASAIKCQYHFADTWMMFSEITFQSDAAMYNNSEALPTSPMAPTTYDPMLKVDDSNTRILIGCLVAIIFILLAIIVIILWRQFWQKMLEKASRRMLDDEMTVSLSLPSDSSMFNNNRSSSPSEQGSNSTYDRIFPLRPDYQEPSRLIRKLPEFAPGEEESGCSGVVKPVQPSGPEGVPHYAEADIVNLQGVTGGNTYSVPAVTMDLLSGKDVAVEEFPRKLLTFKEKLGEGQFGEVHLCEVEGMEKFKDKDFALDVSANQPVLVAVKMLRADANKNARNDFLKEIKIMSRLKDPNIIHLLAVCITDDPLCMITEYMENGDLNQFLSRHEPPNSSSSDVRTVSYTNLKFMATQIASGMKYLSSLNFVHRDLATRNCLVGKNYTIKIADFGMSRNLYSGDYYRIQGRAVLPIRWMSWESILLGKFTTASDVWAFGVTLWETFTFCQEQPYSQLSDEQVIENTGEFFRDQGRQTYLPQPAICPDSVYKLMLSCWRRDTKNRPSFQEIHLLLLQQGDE

[7] = target: T2, Discoidin domain-containing receptor 2 (Homo sapiens); details: at 10 µM
[8] = target: T3, Serine/threonine-protein kinase 17A (Homo sapiens) (UniProt Q9UEE5); details: at 1 µM
T3 sequence (whole entry): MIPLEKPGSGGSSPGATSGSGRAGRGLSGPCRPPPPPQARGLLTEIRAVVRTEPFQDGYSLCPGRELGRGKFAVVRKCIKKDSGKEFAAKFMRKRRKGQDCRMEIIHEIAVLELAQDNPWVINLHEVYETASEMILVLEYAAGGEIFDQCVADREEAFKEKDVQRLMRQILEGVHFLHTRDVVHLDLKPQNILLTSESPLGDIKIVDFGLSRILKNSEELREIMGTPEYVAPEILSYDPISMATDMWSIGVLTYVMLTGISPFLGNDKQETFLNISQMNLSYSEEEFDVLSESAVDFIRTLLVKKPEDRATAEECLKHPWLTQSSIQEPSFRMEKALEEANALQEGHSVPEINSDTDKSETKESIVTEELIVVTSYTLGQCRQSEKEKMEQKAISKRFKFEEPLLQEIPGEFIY

[9] = target: T3, Serine/threonine-protein kinase 17A (Homo sapiens); details: at 10 µM
[10] = target: T4, Dual specificity tyrosine-phosphorylation-regulated kinase 2 (Homo sapiens) (UniProt Q92630); details: at 1 µM
T4 sequence (whole entry): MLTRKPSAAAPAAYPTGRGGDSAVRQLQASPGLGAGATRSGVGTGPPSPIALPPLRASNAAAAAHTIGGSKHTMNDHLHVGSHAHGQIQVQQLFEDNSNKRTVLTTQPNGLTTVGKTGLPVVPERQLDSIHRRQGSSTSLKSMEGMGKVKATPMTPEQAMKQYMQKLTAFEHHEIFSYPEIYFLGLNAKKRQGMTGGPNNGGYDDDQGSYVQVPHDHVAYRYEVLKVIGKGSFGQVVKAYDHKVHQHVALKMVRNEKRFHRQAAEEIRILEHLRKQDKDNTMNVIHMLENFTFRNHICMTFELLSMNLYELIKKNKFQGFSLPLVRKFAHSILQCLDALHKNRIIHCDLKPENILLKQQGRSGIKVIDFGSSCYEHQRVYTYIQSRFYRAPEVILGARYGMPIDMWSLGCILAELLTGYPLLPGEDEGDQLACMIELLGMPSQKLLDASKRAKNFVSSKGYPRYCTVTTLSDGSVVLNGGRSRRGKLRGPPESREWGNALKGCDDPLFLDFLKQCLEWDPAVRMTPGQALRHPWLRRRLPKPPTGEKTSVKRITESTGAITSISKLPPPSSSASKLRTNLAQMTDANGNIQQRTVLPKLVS

[11] = target: T4, Dual specificity tyrosine-phosphorylation-regulated kinase 2 (Homo sapiens); details: at 10 µM
[12] = target: T5, Ephrin type-A receptor 1 (Homo sapiens) (UniProt P21709); details: at 1 µM
T5 sequence (whole entry): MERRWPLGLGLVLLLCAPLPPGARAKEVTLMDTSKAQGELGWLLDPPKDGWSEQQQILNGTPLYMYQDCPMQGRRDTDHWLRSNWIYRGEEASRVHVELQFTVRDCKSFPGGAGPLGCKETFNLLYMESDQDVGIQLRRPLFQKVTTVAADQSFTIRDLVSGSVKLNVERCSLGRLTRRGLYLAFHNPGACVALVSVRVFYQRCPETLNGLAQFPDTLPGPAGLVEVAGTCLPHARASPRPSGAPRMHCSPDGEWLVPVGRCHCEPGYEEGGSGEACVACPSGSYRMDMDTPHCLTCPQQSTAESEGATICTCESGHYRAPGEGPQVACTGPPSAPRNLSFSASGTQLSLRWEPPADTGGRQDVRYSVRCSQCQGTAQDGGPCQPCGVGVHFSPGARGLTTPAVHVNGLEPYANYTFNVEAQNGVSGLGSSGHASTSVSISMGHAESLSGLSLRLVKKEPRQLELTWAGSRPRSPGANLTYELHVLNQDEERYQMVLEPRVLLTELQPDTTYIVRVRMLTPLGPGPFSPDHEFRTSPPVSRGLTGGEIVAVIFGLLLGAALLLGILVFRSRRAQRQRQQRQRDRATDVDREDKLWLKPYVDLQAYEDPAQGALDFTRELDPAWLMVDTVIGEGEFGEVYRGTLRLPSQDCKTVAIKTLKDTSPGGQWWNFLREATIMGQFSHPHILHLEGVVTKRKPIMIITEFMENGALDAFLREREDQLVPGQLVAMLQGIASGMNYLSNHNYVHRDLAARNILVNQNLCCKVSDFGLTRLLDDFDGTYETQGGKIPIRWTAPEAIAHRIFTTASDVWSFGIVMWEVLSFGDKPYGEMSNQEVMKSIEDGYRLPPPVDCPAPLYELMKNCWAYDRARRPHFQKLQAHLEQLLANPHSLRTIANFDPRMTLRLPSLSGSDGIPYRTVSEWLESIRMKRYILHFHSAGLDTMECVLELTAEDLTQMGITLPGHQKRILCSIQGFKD

[13] = target: T5, Ephrin type-A receptor 1 (Homo sapiens); details: at 10 µM
[14] = target: Ephrin type-A receptor 2 (Homo sapiens) (UniProt P29317); details: at 10 µM
Sequence of Ephrin type-A receptor 2 (Homo sapiens) (P29317 whole entry): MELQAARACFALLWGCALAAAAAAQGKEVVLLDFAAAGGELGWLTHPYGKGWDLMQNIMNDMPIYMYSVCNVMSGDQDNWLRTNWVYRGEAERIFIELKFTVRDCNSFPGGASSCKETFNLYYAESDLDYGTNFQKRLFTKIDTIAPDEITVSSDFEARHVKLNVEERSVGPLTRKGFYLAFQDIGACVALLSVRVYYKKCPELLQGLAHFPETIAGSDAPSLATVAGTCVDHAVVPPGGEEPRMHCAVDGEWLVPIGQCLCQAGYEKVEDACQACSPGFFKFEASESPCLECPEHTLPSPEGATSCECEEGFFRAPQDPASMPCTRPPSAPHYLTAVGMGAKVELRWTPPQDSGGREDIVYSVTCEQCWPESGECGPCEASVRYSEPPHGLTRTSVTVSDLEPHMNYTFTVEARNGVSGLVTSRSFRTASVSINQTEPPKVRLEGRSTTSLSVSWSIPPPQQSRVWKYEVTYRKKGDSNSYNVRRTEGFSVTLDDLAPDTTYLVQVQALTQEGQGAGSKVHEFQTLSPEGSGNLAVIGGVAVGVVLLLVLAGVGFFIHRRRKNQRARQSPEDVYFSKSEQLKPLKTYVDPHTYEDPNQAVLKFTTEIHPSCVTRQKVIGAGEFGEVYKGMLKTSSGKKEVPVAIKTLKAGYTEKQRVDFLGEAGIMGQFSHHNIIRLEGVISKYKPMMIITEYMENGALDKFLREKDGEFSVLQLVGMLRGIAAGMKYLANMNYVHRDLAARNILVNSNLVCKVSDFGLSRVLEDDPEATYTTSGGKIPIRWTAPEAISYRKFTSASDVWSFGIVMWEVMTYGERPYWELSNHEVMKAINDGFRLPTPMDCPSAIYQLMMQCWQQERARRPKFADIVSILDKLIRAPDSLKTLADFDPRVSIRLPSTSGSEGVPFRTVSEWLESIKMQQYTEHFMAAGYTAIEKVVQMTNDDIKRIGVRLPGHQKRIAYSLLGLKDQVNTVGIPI

[15] = target: T6, Ephrin type-A receptor 3 (Homo sapiens) (UniProt P29320); details: at 1 µM
T6 sequence (whole entry): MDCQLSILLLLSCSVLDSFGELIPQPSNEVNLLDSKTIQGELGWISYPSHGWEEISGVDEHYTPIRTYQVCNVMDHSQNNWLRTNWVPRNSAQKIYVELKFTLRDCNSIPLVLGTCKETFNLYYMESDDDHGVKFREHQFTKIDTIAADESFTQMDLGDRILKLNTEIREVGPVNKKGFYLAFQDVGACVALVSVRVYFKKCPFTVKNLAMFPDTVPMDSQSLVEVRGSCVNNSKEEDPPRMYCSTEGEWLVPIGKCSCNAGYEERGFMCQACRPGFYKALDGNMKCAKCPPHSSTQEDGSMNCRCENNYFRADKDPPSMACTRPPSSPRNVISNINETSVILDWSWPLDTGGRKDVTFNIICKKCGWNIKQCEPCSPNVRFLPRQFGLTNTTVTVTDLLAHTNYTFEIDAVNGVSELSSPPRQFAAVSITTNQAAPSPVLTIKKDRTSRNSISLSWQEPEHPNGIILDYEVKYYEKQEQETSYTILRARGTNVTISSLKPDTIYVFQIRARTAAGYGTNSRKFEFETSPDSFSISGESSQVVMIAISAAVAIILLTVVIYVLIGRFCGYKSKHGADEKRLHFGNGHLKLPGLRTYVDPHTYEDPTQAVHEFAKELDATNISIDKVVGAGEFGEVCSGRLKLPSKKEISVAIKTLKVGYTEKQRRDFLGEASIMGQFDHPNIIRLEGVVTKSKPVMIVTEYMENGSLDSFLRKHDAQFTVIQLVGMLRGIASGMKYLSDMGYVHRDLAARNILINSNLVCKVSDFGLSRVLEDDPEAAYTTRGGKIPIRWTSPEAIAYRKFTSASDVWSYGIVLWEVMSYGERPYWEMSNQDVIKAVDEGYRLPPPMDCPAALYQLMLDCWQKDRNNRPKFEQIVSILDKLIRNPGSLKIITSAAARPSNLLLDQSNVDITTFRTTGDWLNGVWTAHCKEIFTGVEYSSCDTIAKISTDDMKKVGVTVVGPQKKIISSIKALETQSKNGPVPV

[16] = target: T7, Myotonin-protein kinase (Homo sapiens) (UniProt Q09013); details: at 1 µM
T7 sequence (whole entry): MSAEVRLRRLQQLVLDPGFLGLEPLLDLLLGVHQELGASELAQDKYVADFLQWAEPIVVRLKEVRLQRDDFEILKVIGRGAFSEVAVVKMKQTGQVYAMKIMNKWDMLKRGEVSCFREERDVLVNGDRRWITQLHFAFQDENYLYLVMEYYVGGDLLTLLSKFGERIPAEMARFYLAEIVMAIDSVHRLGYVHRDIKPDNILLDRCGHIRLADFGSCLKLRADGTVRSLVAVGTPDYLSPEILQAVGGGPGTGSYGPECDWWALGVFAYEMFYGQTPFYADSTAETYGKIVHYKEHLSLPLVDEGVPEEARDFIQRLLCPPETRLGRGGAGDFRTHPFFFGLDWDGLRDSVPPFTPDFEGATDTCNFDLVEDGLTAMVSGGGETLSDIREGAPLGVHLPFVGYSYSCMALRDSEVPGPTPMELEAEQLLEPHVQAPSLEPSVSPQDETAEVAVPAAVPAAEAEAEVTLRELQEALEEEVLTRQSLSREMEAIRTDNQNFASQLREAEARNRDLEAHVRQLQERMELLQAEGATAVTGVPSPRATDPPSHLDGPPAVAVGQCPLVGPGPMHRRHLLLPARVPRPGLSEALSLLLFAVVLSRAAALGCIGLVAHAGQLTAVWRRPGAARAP

[17] = target: T7, Myotonin-protein kinase (Homo sapiens); details: at 10 µM
[18] = target: Ephrin type-A receptor 2 (Homo sapiens) (UniProt P29317); details: at 1 µM

Sequence of Death-associated protein kinase 2 (Homo sapiens) (Q9UIK4 whole entry, looked up): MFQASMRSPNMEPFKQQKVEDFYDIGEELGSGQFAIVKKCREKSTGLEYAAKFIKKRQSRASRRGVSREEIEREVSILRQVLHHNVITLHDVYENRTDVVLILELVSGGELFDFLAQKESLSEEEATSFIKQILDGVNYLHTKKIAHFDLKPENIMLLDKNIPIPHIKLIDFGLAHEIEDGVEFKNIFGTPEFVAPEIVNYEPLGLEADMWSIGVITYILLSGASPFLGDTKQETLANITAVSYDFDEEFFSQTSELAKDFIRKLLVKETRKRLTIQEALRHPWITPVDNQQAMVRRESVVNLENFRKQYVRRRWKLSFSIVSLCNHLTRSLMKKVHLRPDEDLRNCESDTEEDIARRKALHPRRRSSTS
Sequence of Death-associated protein kinase 1 (Homo sapiens) (P53355 whole entry, looked up): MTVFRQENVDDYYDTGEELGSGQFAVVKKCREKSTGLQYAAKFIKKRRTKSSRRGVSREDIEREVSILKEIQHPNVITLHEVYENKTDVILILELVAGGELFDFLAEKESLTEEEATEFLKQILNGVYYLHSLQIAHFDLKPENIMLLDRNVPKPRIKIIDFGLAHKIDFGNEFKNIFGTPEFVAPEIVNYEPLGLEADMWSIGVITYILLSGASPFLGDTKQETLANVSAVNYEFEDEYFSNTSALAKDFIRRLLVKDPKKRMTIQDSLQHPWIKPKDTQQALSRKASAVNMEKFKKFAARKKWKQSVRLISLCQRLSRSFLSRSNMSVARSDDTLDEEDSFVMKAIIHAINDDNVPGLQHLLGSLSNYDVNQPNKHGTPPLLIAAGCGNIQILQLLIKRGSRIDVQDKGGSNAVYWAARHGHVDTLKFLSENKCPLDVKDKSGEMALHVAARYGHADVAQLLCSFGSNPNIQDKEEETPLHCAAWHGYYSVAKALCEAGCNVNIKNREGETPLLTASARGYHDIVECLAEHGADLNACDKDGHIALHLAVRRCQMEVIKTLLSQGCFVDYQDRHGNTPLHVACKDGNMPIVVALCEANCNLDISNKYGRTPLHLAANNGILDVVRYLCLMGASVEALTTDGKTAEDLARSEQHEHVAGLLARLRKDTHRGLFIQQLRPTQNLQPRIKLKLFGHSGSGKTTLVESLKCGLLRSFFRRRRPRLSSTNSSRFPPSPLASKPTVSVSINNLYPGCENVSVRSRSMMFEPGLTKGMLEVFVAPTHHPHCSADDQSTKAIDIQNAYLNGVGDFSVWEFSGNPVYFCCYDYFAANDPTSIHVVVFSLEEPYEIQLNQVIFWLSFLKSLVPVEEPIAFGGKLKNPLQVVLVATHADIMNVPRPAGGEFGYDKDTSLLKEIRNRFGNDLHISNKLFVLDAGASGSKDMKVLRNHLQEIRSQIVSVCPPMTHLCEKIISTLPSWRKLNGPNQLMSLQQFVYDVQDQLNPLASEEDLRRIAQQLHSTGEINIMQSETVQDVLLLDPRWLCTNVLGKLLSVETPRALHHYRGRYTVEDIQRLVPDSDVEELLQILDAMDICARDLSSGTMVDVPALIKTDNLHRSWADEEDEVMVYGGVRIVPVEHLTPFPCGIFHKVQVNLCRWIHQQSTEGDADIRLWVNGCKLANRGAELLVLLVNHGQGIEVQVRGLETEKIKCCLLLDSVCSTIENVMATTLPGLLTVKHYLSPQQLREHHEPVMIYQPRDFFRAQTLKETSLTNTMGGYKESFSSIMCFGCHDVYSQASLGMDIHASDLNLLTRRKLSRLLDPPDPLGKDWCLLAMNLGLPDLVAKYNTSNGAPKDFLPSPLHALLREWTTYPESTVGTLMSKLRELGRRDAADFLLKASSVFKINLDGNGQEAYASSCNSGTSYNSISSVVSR

Row | SMILES | residual activity [1] [%] | residual activity [2] [%] | residual activity [3] [%] | residual activity [4] [%] | residual activity [5] [%] | residual activity [6] [%] | residual activity [7] [%] | residual activity [8] [%] | residual activity [9] [%] | residual activity [10] [%] | residual activity [11] [%] | residual activity [12] [%] | residual activity [13] [%] | residual activity [14] [%] | residual activity [15] [%] | residual activity [16] [%] | residual activity [17] [%] | residual activity [18] [%]
1 | O=c1cc(N2CCOCC2)oc2c1ccc1ccccc12 | 84 | 92 | 80 | 83 | 87 | 106 | 105 | 92 | 71 | 97 | 65 | 91 | 87 | 95 | 92 | – | – | –
2 | Nc1ncnc2c1c(-c1ccc(Oc3ccccc3)cc1)cn2C1CCCC1 | 69 | 101 | – | 91 | 93 | 105 | 53 | 110 | 104 | 91 | 82 | 72 | 18 | 55 | 101 | 127 | 127 | 100
3 | Nc1nc(Nc2ccc(S(N)(=O)=O)cc2)nn1C(=O)c1c(F)cccc1F | 96 | 97 | 77 | 68 | 25 | – | – | 77 | 47 | – | – | 58 | 6 | 39 | – | – | – | –
